Compound activity: PubChem BioAssay, NMMLSC
MEKK2wt PB1 HTS: raises or lowers MEK5 binding to wildtype human MEKK2 PB1 domain; bead flow cytometry, Alexa488-MEK5 binding to MEKK2 WT; actives lie on both sides; Q9Y2U5; binding response (% of control), % at 10 µM; hit rate 1.1% among 290,000; in the data active means binding response below about 67% or above about 130%
MEKK2mut PB1 HTS: signal of MEK5 binding to mutant human MEKK2 PB1 domain | hit rate 0.35% among 290,000 | AID 1530 | bead flow cytometry, Alexa488-MEK5 binding to MEKK2 mutant | percent response, % at 10 µM; in the data active means percent response above about 24%, passing the limit was not always enough
GRK2 inh: blocks RNA aptamer binding to human GRK2 | P25098 | bead flow cytometry, FAM-aptamer displacement from GRK2 | inhibition of aptamer binding, % at 10 µM | hit rate 0.59% among 330,000 | AID 488847;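 active means inhibition of aptamer binding above 40%, roughly 3 SD of noise, on plates passing a quality check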;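 further: median bead fluorescence of bound FAM aptamer so fluorescent compounds give negative values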
MEKK3 PB1 HTS: MEKK3-MEK5 PB1 interaction, increase or decrease | Q99759 | bead-based flow cytometry, Alexa488-MEK5 binding to MEKK3; actives lie on both sides; 0 = blocked by unlabeled MEK5, 100 = vehicle | binding response (% of control), % at 10 µM | hit rate 1.4% among 290,000;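 active means binding response more than 3 SD above or below the average of its plate-row segment, actives on both sides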;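 further: Alexa488 bead fluorescence after subtracting the streptavidin-only scavenger bead signal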
Target sequence (Q99759 whole entry, looked up): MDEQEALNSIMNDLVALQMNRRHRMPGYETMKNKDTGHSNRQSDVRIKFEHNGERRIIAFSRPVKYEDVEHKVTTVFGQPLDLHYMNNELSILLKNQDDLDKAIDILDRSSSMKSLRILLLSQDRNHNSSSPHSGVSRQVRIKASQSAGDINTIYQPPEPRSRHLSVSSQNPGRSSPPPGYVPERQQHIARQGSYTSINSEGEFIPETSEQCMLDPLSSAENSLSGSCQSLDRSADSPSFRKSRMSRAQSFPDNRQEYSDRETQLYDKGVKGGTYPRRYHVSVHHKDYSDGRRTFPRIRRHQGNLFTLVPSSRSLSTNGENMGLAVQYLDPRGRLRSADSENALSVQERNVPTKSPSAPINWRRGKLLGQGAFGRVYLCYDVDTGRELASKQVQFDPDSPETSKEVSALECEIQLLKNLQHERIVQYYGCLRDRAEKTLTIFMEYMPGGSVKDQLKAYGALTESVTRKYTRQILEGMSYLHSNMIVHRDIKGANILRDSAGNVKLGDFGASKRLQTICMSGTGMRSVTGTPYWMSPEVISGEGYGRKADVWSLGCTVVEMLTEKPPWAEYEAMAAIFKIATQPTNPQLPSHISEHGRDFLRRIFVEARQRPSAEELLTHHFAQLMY
MEKK2wt confirm: raises or lowers MEK5 binding to wildtype human MEKK2, retest; shares compounds with MEKK3 PB1 HTS; bead flow cytometry, Alexa488-MEK5 binding to MEKK2 WT; actives lie on both sides; binding response (% of control), % at 10 µM; hit rate 2.4% among 5,900; in the data active means binding response below about 16% or above about 210%; inactive means in between
MEKK2mut confirm: signal of MEK5 binding to mutant human MEKK2, retest; shares compounds with MEKK3 PB1 HTS; AID 1893; hit rate 2% among 5,900; bead flow cytometry, Alexa488-MEK5 binding to MEKK2 mutant; percent response, % at 10 µM; in the data active means percent response mostly above about 71%, no sharp cut-off; inactive means mostly below about 38%;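 further: higher means compound restores mutant binding toward wildtype level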
MEKK3-MEK5 inh: confirmation of inhibitors of MEK5 binding to human MEKK3; shares compounds with MEKK3 PB1 HTS; bead flow cytometry, Alexa488-MEK5 binding to MEKK3; active compounds read low; binding response (% of control), % at 10 µM; hit rate 1.8% among 5,900; AID 1894;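 active means binding response below 72% of control, or above a set upper limit, though filed actives all read lower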;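 further: lower values mean stronger disruption of MEK5 binding to MEKK3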
A number is an active result; 0 = inactive; - = no result given; [ ] = dose if it differs, or a comment. Shown are actives, neighbours in structure and some others; about 2.5% of the full set was active somewhere.

SMILES	MEKK2wt PB1 HTS	MEKK2mut PB1 HTS	GRK2 inh	MEKK3 PB1 HTS	MEKK2wt confirm	MEKK2mut confirm	MEKK3-MEK5 inh
CCC(C)SCC(=O)Nc1ccc(S(=O)(=O)N2CCOCC2)cc1OC (stereo not drawn)	0	0	0	0	-	-	-
COc1ccc(C)cc1NC(=O)COC(=O)c1ccc([N+](=O)[O-])o1	0	0	0	0	-	-	-
CCCCN(C(=O)c1cccc(-n2cccc2)c1)c1c(N)n(CCCC)c(=O)[nH]c1=O	-	-	0	-	-	-	-
C/C(=N/NC(=O)Cc1c(C)[nH][nH]c1=O)c1ccc(O)cc1	0	0	0	145	0	0	0
Cc1ccc(C(=O)N/C(=C\c2ccc(-c3ccccc3[N+](=O)[O-])o2)C(=O)NCCCN(C)C)cc1	0	25	0	0	0	0	0
CN1C(=O)c2ccc(C(=O)Nc3cccnc3)cc2C1=O	0	0	0	0	-	-	-
CC(C)COC(=O)c1ccc(N2C(=O)c3ccccc3C2=O)cc1	7.0[inhibitor]	0	0	5.0[inhibitor]	0	0	0
O=C(CCC1CCCN(C(=O)c2cc(C3CC3)[nH]n2)C1)N1CCN(c2ccccn2)CC1 (stereo not drawn)	0	0	0	0	-	-	-
O=C(NN1C(=O)c2ccc(-c3ccc4c(c3)C(=O)N(NC(=O)c3cccnc3)C4=O)cc2C1=O)c1cccnc1	0	0	0	135	0	0	0
Cc1ccc(N2CCN(C3=NC(=O)/C(=C\c4cn[nH]c4-c4ccccc4)S3)CC2)cc1	0	0	0	135	0	0	0
CCN(CC(=O)NC1CCS(=O)(=O)C1)C(=O)c1ccc(OC)c([N+](=O)[O-])c1 (stereo not drawn)	-	-	0	-	-	-	-
CCCC1OC2CC3C4CCC5=CC(=O)C=CC5(C)C4C(O)CC3(C)C2(C(=O)O)O1 (stereo not drawn)	0	0	0	0	-	-	-
O=C(NCc1cccs1)N[C@@H](Cc1ccccc1)C(=O)O	-2.0[inhibitor]	0	0	1.0[inhibitor]	0	0	0
Cc1cc(-c2nn(-c3ccccc3F)cc2CN2CCN(c3ccncc3)CC2)c(C)s1	172	0	0	0	0	0	0
C#CCOCCOCCOCCNc1nc(N2CCN(C(=O)C([C@@H](C)CC)n3cc(C(N)COC(=O)C(F)(F)F)nn3)CC2)nc(N2CCN(C(=O)[C@H](CCCCN)n3cc(C(N)[C@H](C)CC)nn3)CC2)n1 (stereo partly drawn)	304	62	0	0	237	86	0
CC1CCN(S(=O)(=O)N2CCC(C(=O)NCCC3=CCCCC3)CC2)CC1	0	0	0	70.0[inhibitor]	0	0	0
Cc1cc(=O)nc2c3ccccc3n(CC(=O)NC3CCCCC3)n12	0	0	0	0	-	-	-
Cc1cc(=O)n(CC(C)O)c(O)c1C#N (stereo not drawn)	0	0	0	0	-	-	-
CCSc1nc2sc3c(c2c(=O)n1-c1ccccc1)CCN(C(C)C)C3	0	0	0	0	-	-	-
COc1ccc(OC)c(NC(=O)c2cc(-c3cc(Cl)ccc3O)n[nH]2)c1	0	0	-	145	0	0	0
COC(=O)[C@H](CC(C)C)NS(=O)(=O)N[C@@H](CC(C)C)C(=O)OC	-	-	0	-	-	-	-
c1ccc2c(-c3cn4ccccc4n3)c[nH]c2c1	63.0[inhibitor]	0	0	0	0	0	0
CN(C)C(=O)OCC1COc2ccccc2O1 (stereo not drawn)	0	0	0	0	-	-	-
O=C(CSC1=NCCS1)c1ccc(Cl)cc1	282.0	129.0	0	0	0	0	0
[O-]/C(=C(\C(=S)NCCN1CCOCC1)[n+]1ccccc1)c1ccc(Cl)s1	0	0	0	0	-	-	-
SMILES	MEKK2wt PB1 HTS	MEKK2mut PB1 HTS	GRK2 inh	MEKK3 PB1 HTS	MEKK2wt confirm	MEKK2mut confirm	MEKK3-MEK5 inh
N=C1/C(=C/c2cccn2Cc2ccc(Cl)cc2)C(=O)N=C2SC=CN12	0	0	0	129.0	0	0	0
O=C(CCS(=O)(=O)c1cccs1)N1CCN(c2ccc(F)cc2)CC1	0	0	0	122	0	0	71
CCOC(=O)c1c(-c2ccccc2)oc2ccc(OCC(O)CNCCN(C)C)cc12 (stereo not drawn)	165	31	0	0	0	0	0
COc1ccc(-c2csc(N(CCCN(C)C)C(=O)c3ccc(Br)cc3)n2)cc1	142	0	0	0	0	0	0
CCN(CC)c1ccc(/C=c2/sc3nnc(-c4ccccc4C)n3c2=O)cc1	-	318	0	0	0	0	0
COc1cc(/C=C/C(=O)OCC(=O)Nc2cc(C)c(C)cc2[N+](=O)[O-])ccc1O	0	0	0	0	-	-	-
CCC(=O)Nc1cccc(NC(=O)c2ccc(Br)cc2)c1	0	0	0	135.0	0	0	0
C#CCOCCOCCOCCNc1nc(N2CCN(C(=O)[C@H](CCCCN)n3cc(CCCC)nn3)CC2)nc(N2CCN(C(=O)[C@H](CCCCN)n3cc(CCC(=O)O)nn3)CC2)n1	-	-	0	-	-	-	-
Cc1ccc(C(=O)CSc2nnc(COc3ccc(C#N)cc3)n2-c2ccccc2)cc1	0	0	0	0	-	-	-
COc1ccc(Cl)cc1N(CC(=O)N1CCN(Cc2ccccc2)CC1)S(C)(=O)=O	0	0	0	125	0	0	0
CCn1c(SCC(=O)N/N=C/C=C/c2ccco2)nnc1-c1ccccc1	0	0	0	128	0	0	0
COCCN(C(=O)C1CC1)c1nnc(-c2cccc(C)c2)s1	0.0[inhibitor]	0	0	0.0[inhibitor]	0	0	0
O=C(Nc1nn[nH]n1)c1cc(-c2ccc(Cl)c(Cl)c2Cl)nc2ccccc12	139.0	0	0	0	0	0	0
COC(=O)c1cc(C(C)=O)c(C)[nH]c1=O	0	0	0	128.0	0	0	0
CCOC(=O)/C(C#N)=C/c1cc2cc(C)c(C)cc2nc1Cl	0	0	0	0	-	-	-
CCCC(=O)NC(c1cccs1)c1cc([N+](=O)[O-])c2cccnc2c1O (stereo not drawn)	0	0	0	0	-	-	-
O=C(Nc1cccc(O)c1)c1cc(-c2cccs2)on1	0	0	0	0	-	-	-
